High-throughput results deposited in PubChem BioAssay by Sanford-Burnham Center for Chemical Genomics.
Compounds with a hit are over-represented: about 2.5% of the library has one in this group of screens.
hiPSC survival = increases survival of single human iPS cells; hiPSC single-cell survival, ATPlite luminescence; 100% = ROCK inhibitor wells, 0% = DMSO; survival enhancement, % at 20 µM; 360,000 compounds, 0.044% hits; AID 602274; in the data active = survival enhancement above about 18%;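 also: cells exposed to compounds for 16 hours before the ATP read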
CRFR2-BP antag = blocks CRF-induced signaling of the CRF-BP/CRF-R2 complex. HEK293 CRF-R2/CRF-BP, CRF-induced calcium fluorescence. inhibition, % at 11.8 µM. 350,000 compounds, 0.59% hits. AID 588475;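 active = inhibition of the ligand-induced calcium signal above about 50% at the single tested concentration, limit read from the data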
TAG inh = triacylglycerol accumulation inhibition; H9c2 cells, Nile Red lipid (TAG) fluorescence; cells loaded with 200 µM oleic acid; inhibition, % at 12.5 µM; AID 651582; 230,000 compounds, 0.66% hits;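 active = pattern-corrected inhibition of lipid staining of at least 50% with the nuclear-stain viability signal not falling by more than 50%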;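 also: 0% = DMSO wells and 100% = triacsin C control wells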
SKN-1 inh = C. elegans SKN-1 inhibition. C. elegans VP596 Pgst-4::GFP/RFP ratio, acrylamide-induced, 24 h. 360,000 compounds, 0.49% hits. AID 624304. inhibition, % at 21.8 µM;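 active = interference check ratio from 0.5 to 1.5 plus GFP to RFP signal ratio inhibition reaching or exceeding a fixed threshold, cut at about 30% in these data, passing the limit was not always enough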
H9c2 protect = protects H9c2 cardiomyocytes from peroxide injury; protection from H2O2 cell death, % at 20 µM; 360,000 compounds, 0.63% hits; AID 588492; H2O2 injury protection, ATPLite, 2 h;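 active = compounds giving at least 50% protection of heart cells from peroxide-induced death in the single-dose screen, raw or plate-pattern-corrected value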;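 also: 0% = DMSO wells with peroxide and 100% = DMSO wells without peroxide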
CRFR2-BP ag = agonists of human CRF-binding protein/CRF-R2 receptor complex; HEK293 CRF-R2/CRF-BP, calcium dye fluorescence (FLIPR); percent of saturating CRF peptide response; activation, % at 13.2 µM; 350,000 compounds, 0.46% hits; AID 588473;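 active = activation of at least 50%, plus an integration ratio under a set limit after plate pattern correction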;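 also: plate controls were neutral control wells without compound for no effect and CRF at EC100 for full effect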
Starred values were filed as active, the others as inactive; nt = no result shown.

SMILES | hiPSC survival | CRFR2-BP antag | TAG inh | SKN-1 inh | H9c2 protect | CRFR2-BP ag
CCCC1=Nc2cc(C(=O)NCCCOCC)ccc2Sc2ccccc21 | -4 | 18 | 79* | 16 | 3 | -6
CC(=O)Nc1ccc(S(=O)(=O)N2CCC(NC(C)=O)(c3cccc(F)c3)CC2)cc1 | -1 | 51* | 2 | -6 | -6 | -7
COc1ccc(NC(=O)Nc2nc(C(N)C3CCCCC3)cs2)cc1 (stereo not drawn) | -3 | nt | 42 | -4 | 1 | nt
CC(C)(C)C(=O)CN1C(=O)NC(C)(Cc2ccc3c(c2)OCO3)C1=O (stereo not drawn) | 0 | 6 | nt | -1 | -1 | 2
CC(=O)c1cccc(NS(=O)(=O)c2ccc3c(c2)oc(=O)n3C)c1 | -2 | -10 | nt | 37* | -3 | 0
CCOc1cc(N2CCOCC2)c(OCC)cc1NC(=O)C(NC(=O)c1c(F)cccc1F)C(C)C (stereo not drawn) | -2 | -4 | 18 | 5 | -4 | 0
CCCCOc1ccc(/C=C(\C(=O)O)c2ccc(S(=O)(=O)N3CCCC3)s2)cc1 | 1 | 11 | -18 | 12 | -3 | 1
C[C@H]1O[C@@H](O[C@H]2CC[C@@]3(C)C(CC[C@]4(C)C3C=C[C@]35OC[C@@]6(CCC(C)(C)C[C@H]63)[C@@H](O)C[C@]54C)[C@]2(C)CO)[C@H](O)[C@@H](O[C@@H]2O[C@H](CO)[C@@H](O)[C@H](O)[C@H]2O)[C@H]1O (stereo partly drawn) | 0 | -46 | 34 | 0 | -2 | 87*
COc1cccc(OCCCCSc2ncccn2)c1 | 1 | 16 | -14 | -3 | 0 | -1
C/C(N)=C(/C#N)C(=O)CSc1nnc(Nc2ccccc2C)s1 | 0 | 17 | 6 | -10 | 28 | 2
O=C(Oc1cncc(Cl)c1)c1ccco1 | 6 | 31 | -6 | 39* | -4 | -1
O=C(CC1Sc2ccccc2NC1=O)NNc1ccc(F)cc1 (stereo not drawn) | -4 | -31 | -19 | 13 | 1 | -2
Brc1ccc(-c2noc(-c3ccccn3)n2)o1 | 0 | 1 | nt | 66* | -8 | 0
CCOC(=O)c1[nH]c2cc(OC)c(OC)cc2c1NC(=O)C(C)N1CCN(Cc2ccccc2)CC1 (stereo not drawn) | 6 | 12 | 11 | 12 | 56* | -3
CCCc1cc(=O)oc2cc(OC(=O)CN3C(=O)NC4(CCCC4)C3=O)ccc12 | 0 | 20 | 2 | 21 | 61* | 3
O=c1c([N+](=O)[O-])cn(Cc2ccccc2)c(=O)n1Cc1ccccc1 | 0 | -75 | 18 | 13 | -1 | 56*
Clc1cccc(Cc2c(C3CCCCC3)nc3c4ccccc4ccn23)c1 | 0 | nt | nt | 13 | nt | nt
O=C(N/N=C/c1ccc2c(c1)OCO2)c1ccc(NC(=O)c2ccccc2Cl)cc1 | 0 | 8 | nt | 8 | 56* | 1
Cc1ccc(C(C)C)c(OCC(=O)NNC(=O)Cn2[nH]c(=O)c3ccccc3c2=O)c1 | 0 | -1 | 16 | -2 | 70* | 0
CCC1(C)Cc2c(C#N)c(SC)nc(N3CCOCC3)c2CO1 (stereo not drawn) | 0 | -6 | 7 | -1 | -2 | -1
Cn1c(-c2c(N)n(CCCc3ccccc3)c3nc4ccccc4nc23)nc2ccccc21 | 4 | -30 | nt | -1 | 9 | 10
O=C1S/C(=C\c2ccc(O)c([N+](=O)[O-])c2)C(=O)N1Cc1cccc([N+](=O)[O-])c1 | -1 | 92* | nt | -3 | -12 | 5
COc1ccccc1CCNC(=O)Cn1ccc2cc(S(=O)(=O)N3CCC(C)CC3)ccc21 | 0 | -16 | nt | 13 | -2 | 1
CCn1cc(C(=O)N2CCN(Cc3ccc4c(c3)OCO4)CC2)c(=O)c2ccc(C)nc21 | -5 | -16 | -65 | -6 | -4 | -3
Cc1cccc(NC(=O)CN2C(=O)S/C(=C\c3ccc(O)c([N+](=O)[O-])c3)C2=O)c1 | 0 | 20 | 0 | 3 | -1 | -1
SMILES | hiPSC survival | CRFR2-BP antag | TAG inh | SKN-1 inh | H9c2 protect | CRFR2-BP ag
Cc1ccccc1Cn1nc(C)c(NC(=O)c2cc(-c3ccco3)on2)c1C | 0 | 10 | -10 | 6 | -12 | -1
Cn1c(=O)c(C#N)c(-c2ccc(F)cc2)c2cc(C(=O)c3cc(Cl)cc(Cl)c3O)cnc21 | 0 | 53* | 14 | 5 | -15 | 31
O=S(=O)(Cc1cccc(C(F)(F)F)c1)c1ncn[nH]1 | 0 | 7 | -2 | 4 | 0 | -2
Cc1cc(O)c(C2(O)C(=O)Nc3cc(Br)ccc32)cc1C (stereo not drawn) | -1 | 121* | nt | -7 | -8 | 4
C[C@@H](NC(=O)/C(C#N)=C/c1ccc(O)c(O)c1)c1ccccc1 | 0 | -84 | 7 | -10 | 62* | 2
O=C(/C=C/c1ccco1)Nc1ccc(CN2CCOCC2)cc1 | 0 | -6 | -7 | 14 | 3 | 3
Oc1c(Br)cc(Br)cc1C=NCc1ccccc1 | -1 | -4 | 5 | -7 | 76* | 15
O=C(NC(O)C(=O)c1cccs1)c1cccnc1 (stereo not drawn) | -2 | -28 | 8 | 2 | 83* | 0
COc1ccc(CCNC(=O)c2ccc(F)c(S(=O)(=O)N3CCCCC3)c2)cc1 | -2 | 26 | 1 | 4 | 0 | 3
COc1ccc(-c2sc3cc4c(cc3c2C#CC2(N)CCCCC2)OCO4)cc1 | -2 | -12 | 59* | 6 | -12 | 0
CS(=O)(=O)N1CCCC(C(=O)Nc2ccccc2)C1 (stereo not drawn) | 0 | 10 | -5 | 7 | 2 | 7
C=CCn1c(SCC(=O)c2ccc(O)c(O)c2)nnc1-c1ccc(C)cc1 | -2 | -6 | 9 | -4 | 62* | -2
COc1ccccc1C1CC(c2ccc(NS(C)(=O)=O)cc2)=NN1S(=O)(=O)c1ccccc1 (stereo not drawn) | 0 | 5 | nt | 12 | -10 | -3
Cc1cc(OC(C)C(=O)NCCCN2CCOCC2)ccc1Cl (stereo not drawn) | 0 | -3 | 6 | 14 | -7 | 8
Cc1cc(Br)c(NC(=O)CN2CCCC2)c(Br)c1 | 2 | 0 | nt | 0 | -5 | -1
CN(c1ccccc1)S(=O)(=O)c1ccc(NC(=O)c2ccco2)cc1 | 2 | -48 | -8 | 3 | -2 | 3
COc1c(C)cc(C(O)c2ncc(-c3ccc(C(F)(F)F)cc3)[nH]2)cc1C (stereo not drawn) | 0 | nt | -16 | 8 | -15 | nt
N#Cc1c(-c2cccnc2)cc(-c2ccccc2)nc1N | -1 | -9 | 26 | 31 | -1 | -3
Cc1ccc(NC(=O)COC(=O)C2(C)CC2(Cl)Cl)cc1S(=O)(=O)N1CCOCC1 (stereo not drawn) | 0 | -1 | -13 | 41* | 5 | 0
CN(C)c1ccc(/C=C(/C#N)C(=O)NCc2ccccc2)o1 | 1 | -99 | nt | 0 | 13 | 108*
Cc1ccc(NC(=S)NNC(=O)C2CC2c2ccc(C)cc2)cc1 (stereo not drawn) | -1 | 9 | -6 | 40* | -6 | -2
O=c1[nH]nc(Cc2ccccc2)c2ccccc12 | 3 | -3 | -10 | 1 | 64* | 2
